DT40 TDP1 no CPT = qHTS for Inhibitors of human tyrosyl-DNA phosphodiesterase 1 (TDP1): qHTS in cells in absence of CPT; DT40 Tdp1-/- hTDP1 cells, no CPT, ATP luminescence, 48 h; Potency, µM (titrated, usually from 46.2 µM), inactives show at the top dose activity change, negative = growth inhibition, hits mostly inhibitors; actives 15% (n = 420,000); AID 686978, 2013; also: % is scaled to controls: 0 for no effect and ±100 for the full control effect; nearly all actives have a fitted effect of over 55% in size
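Growth kinetics read by CellTiter-Glo luminescence after ≥48 hr at 37 °C. Cells: DT40 Tdp1-/- stably carrying human TDP1, 400 per well, compound exposure in the absence of CPT (DMSO vehicle).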
HT1080 IDH1KD tx = toxicity to HT-1080 IDH1 knockdown cells (counter line); AID 686971; actives 2% (n = 360,000); HT-1080 IDH1 knockdown viability, ATP luminescence, 48 h; Potency, µM (top dose mostly 46.1 µM), for the others: at the highest dose activity, negative = toxicity, actives largely listed as cytotoxic;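 also: 0% = DMSO wells and -100% = cell-free medium wells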
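IDH1KD HT-1080 cells, 750/well, RPMI + 5% FBS; compound pinned after 2 h settling; 48 h, 37 °C; CellTiter-Glo luminescence; % activity normalised to DMSO and no-cell wells; curves fitted, classed by r2 and efficacy.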
HepG2 tox = counter-screen for TGF-b inhibitors: cytotoxicity in HepG2 cells; HepG2 CAGA-GFP viability, ATP luminescence, 18 h; Potency, µM (titrated, usually from 46.1 µM), for the others: at the top dose activity change, negative = cytotoxicity, actives largely listed as cytotoxic; actives 0.76% (n = 410,000); AID 588856
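CellTiter-Glo luminescence gave cytotoxicity after 18 hours at 37 degrees C. The cells were HepG2 CAGA-GFP in 1% FBS DMEM, stimulated with 500 pg/mL TGF-beta after compound addition. %Activity was normalised to no-cell wells (complete cell-killing) and DMSO (no toxicity), and curves were fitted and classified.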
DT40 TDP1 CPT = DT40-hTDP1 cell growth loss with CPT; chicken DT40 Tdp1-/-;hTDP1 cells + 20 nM CPT, ATP luminescence, 48 h; Potency, µM (series often up to 46.2 µM), for inactives: at the top dose activity change, negative = growth inhibition, usual class: inhibitors; actives 12% (n = 420,000); AID 686979; also: % is scaled to controls: 0 for no effect and ±100 for the full control effect; nearly all actives have a fitted effect of over 55% in size
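Chicken DT40 Tdp1-/- cells complemented with human TDP1, 400 cells/well, exposed to compounds plus 20 nM camptothecin for at least 48 h at 37 C; viability read as ATP content by CellTiter-Glo luminescence.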
HT1080-NT tox = kills 2HG-producing HT-1080-NT fibrosarcoma cells; HT-1080-NT fibrosarcoma viability, CellTiter-Glo ATP luminescence, 48 h; Potency, µM (titrated, usually from 46.1 µM), for the others: at the highest dose activity, negative = less viability, hits mostly cytotoxic; actives 1.6% (n = 360,000); AID 686970;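 also: NT is the 2HG producing partner of a matched IDH1 knockdown line; 0% = DMSO-treated cells and -100% = media-only wells without cells; nearly all actives have a fitted effect of over 55% in size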
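Compounds were tested in concentration-response format on HT-1080-NT cells for 48 hours at 37 degrees C. Cell viability came from CellTiter-Glo luminescence; curves were classified by r2, response magnitude and activity.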
TGFb inhibitor = blocks TGF-b signaling | HepG2 CAGA-GFP TGF-b/SMAD3 reporter, GFP fluorescence, 18 h; TGF-beta stimulated, 500 pg/mL final | AID 588855 | Potency, µM (top dose mostly 46.1 µM), for inactives: at the highest dose activity, negative = inhibition, actives largely listed as inhibitors | actives 1.2% (n = 410,000); also: % is scaled to controls: 0 for no effect and ±100 for the full control effect; nearly all actives have a fitted effect of over 65% in size
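Smad-responsive CAGA-GFP expression was quantified in HEPG2 cells exposed to compounds and 500 pg/mL final TGF-beta for 18 h at 37 degrees C; unstimulated wells defined full inhibition.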
An asterisk follows results filed as active; ? = inconclusive; · = no result given. An excerpt weighted towards active compounds, which were near 17% of everything screened. Calls follow the shape of the dose curve; as a rule, active = well fitted curve in the direction sought with a large enough effect; inconclusive = small, poorly fitted or top-dose-only effect, or another doubt; inactive = no such curve, though single readings can be large; an effect the other way counts as inactive or inconclusive. Potency is read from the fitted curve at half-maximal effect.

SMILES	DT40 TDP1 no CPT	HT1080 IDH1KD tx	HepG2 tox	DT40 TDP1 CPT	HT1080-NT tox	TGFb inhibitor
O=C1NN(CCO)C(=S)Nc2ccccc21	-8%	-3%	-30%	0%	-5%	-9%
CN(C)c1ccc(/C=C/c2ccnc3ccccc23)c(N)c1	0.63µM*	·	-36%	0.63µM*	·	?
O=C(CSC1=Nc2ccccc2C2=NC(Cc3ccccc3)C(=O)N12)Nc1ccccc1F (configuration not stated)	?	·	-31%	23µM*	·	6%
CSc1ccc(CN2CCC2(C)C(=O)Nc2ccc3c(c2)OCO3)cc1 (configuration not stated)	?	6%	-14%	29µM*	9%	12%
Cc1ccccc1NC(=O)C(=O)N/N=C/c1cccc(Br)c1	1%	15%	-4%	1%	16%	?
O=C(c1cccc2ccccc12)C1CCCN(C(=O)c2ccc(N3CCOCC3)cc2)C1 (configuration not stated)	23µM*	?	-14%	?	?	-12%
COc1ccc(CNC(=O)CCN2C(=O)[C@@H]3Cc4ccccc4CN3C2=O)cc1	-27%	10%	-1%	?	24%	3%
Cc1cc(N/N=C/c2cccc(F)c2)nc(NCc2ccccc2)n1	13µM*	16µM*	-29%	?	21µM*	?
CCN(CC)CC(=O)Nc1ccc(-c2ccc(NC(=O)CN(CC)CC)c(OC)c2)cc1OC	9.2µM*	?	16%	13µM*	?	6%
COc1ccccc1/C=C1\CCCC2=C1Nc1nnnn1C2c1ccccc1OC (configuration not stated)	12µM*	?	-35%	12µM*	-16%	13µM*
COC(=O)C[C@H]1C[C@H]2c3cc(NC(=O)NC4CCCC4)ccc3O[C@H]2[C@@H](CO)O1	-19%	16%	2%	-18%	6%	13%
Cc1cc(CN(C)Cc2cn(C)nc2-c2ccc(Oc3ccccc3)cc2)on1	16µM*	-11%	-13%	?	0%	-24%
COc1ccc(-c2cn3c(n2)sc2cc(C(=O)NCCCN4CCCCCC4)ccc23)cc1	3.3µM*	·	-67%	2.9µM*	·	?
COc1ccccc1-c1cn[nH]c1-c1ccc(OCc2ccc(F)cc2)cc1O	?	?	-35%	?	?	?
O=C(Nc1ccccc1Cl)c1cc[n+](Cc2ccc([N+](=O)[O-])cc2)cc1	-8%	-2%	-35%	-13%	-1%	2%
CCOC(=O)CN(C(=O)Cn1nnc(-c2ccc(OC)cc2)n1)C(C(=O)NC1CCCC1)c1ccc(F)cc1 (configuration not stated)	-29%	5%	-14%	?	14%	-7%
S=c1[nH]c2ccccc2n1CCOc1ccccc1	0%	6%	-24%	-2%	1%	?
CN1CCN(c2ncnc3c2ncn3[C@H]2CN(Cc3ccc(-c4ccccc4)cc3)C[C@@H](CO)O2)CC1	?	9.2µM*	11µM*	?	18µM*	?
C/C(=N\Nc1ncc(Cl)cc1Cl)c1ccc(C#N)cc1	7%	-8%	64%	-6%	-11%	-7%
CCC(=O)NC(C)c1cc(Cl)c2cccnc2c1O (configuration not stated)	·	·	-58%	·	·	1.8µM*
CC(=O)c1ccc(Nc2nc(C(N)C3CCCCC3)cs2)cc1 (configuration not stated)	12µM*	-13%	-34%	13µM*	?	-2%
CC(=O)c1ccccc1OCCn1nc(C(=O)O)c2ccccc2c1=O	16µM*	-2%	-10%	-3%	-3%	-4%
O=C(CCNC(=O)N1CC(=O)Nc2ccccc21)NCc1ccc(Cl)cc1	-14%	0%	-3%	2%	7%	-1%
Cc1cc(NC(=O)C2C3C(=O)N(CC4CCCO4)C(C(=O)NCc4ccccc4)C34C=CC2(C)O4)no1 (configuration not stated)	-16%	-1%	-17%	2%	3%	0%
CCOC(=O)C1CCN(S(=O)(=O)c2ccc(CC)cc2)CC1	?	5%	3%	21µM*	-4%	5%
SMILES	DT40 TDP1 no CPT	HT1080 IDH1KD tx	HepG2 tox	DT40 TDP1 CPT	HT1080-NT tox	TGFb inhibitor
CN(Cc1cccnc1)Cc1cn(C)nc1-c1ccc(Oc2ccccc2)cc1	18µM*	-20%	-25%	?	-23%	-14%
COc1ccc(-c2nc3ccc(NS(=O)(=O)c4ccc(C)cc4)cc3o2)cc1	10µM*	·	-80%	?	·	?
CCc1cccc(C)c1NC(=S)NCC(c1cccnc1)N1CCOCC1 (configuration not stated)	-18%	17%	18%	-3%	17%	0%
Cc1ccc(C(=O)CSc2nnc(C3CC3)n2C2CC2)s1	-24%	7%	-9%	-6%	-5%	7%
Cc1cc(C)c(S(=O)(=O)NCC2CCC(C(=O)NCCc3ccccc3)CC2)c(C)c1 (configuration not stated)	15µM*	·	-32%	15µM*	·	?
COc1ccc(N=Nc2nc(-c3ccccc3)c(-c3ccccc3)[nH]2)cc1	16µM*	-2%	5%	?	-9%	?
COc1ccc(-c2nnc(-c3ccccc3)o2)cc1OC	?	16%	-9%	-22%	2%	4%
CN1CCN(CC(=O)Nc2nc(-c3c[nH]c4ccccc34)cs2)CC1	?	21µM*	-7%	-15%	?	-23%
Cc1cc(S(=O)(=O)Nc2ccc(C(=O)NCCN3CCOCC3)cc2)ccc1F	2%	-1%	6%	-29%	2%	-5%
Cc1ccc(-c2nc3ccccc3o2)cc1NC(=S)NC(=O)/C=C/c1ccco1	2.9µM*	?	-8%	2.9µM*	?	8%
CCOC(=O)N1CCC(N2Cc3cccc(C(=O)Nc4ccc(OCC)cc4)c3C2=O)CC1	?	13%	-7%	?	3%	11%
OCCC1CN(Cc2nc3ccccc3[nH]2)CCN1C1CCCC1 (configuration not stated)	2%	20%	-9%	-19%	10%	0%
C/C(=N\NS(=O)(=O)c1ccccc1)c1ccc2c(c1)OCCO2	1%	13%	6%	-1%	9%	10%
CC1=CC(=O)C(Sc2ccc(C)cc2)=CC1=O	1.6µM*	?	-94%	1.8µM*	21µM*	?
Cc1csc(SCC(=O)NCC2Cc3cc(-c4cncnc4)ccc3O2)n1 (configuration not stated)	-18%	·	·	2%	·	·

Source: PubChem (National Center for Advancing Translational Sciences (NCATS))
